Compound activity deposited in PubChem BioAssay by National Center for Advancing Translational Sciences (NCATS).
Only some compounds are listed: those with a hit (about 21% of all), similar ones and a draw of the others.
Pf growth 96h: P. falciparum growth inhibition at 96 hours. P. falciparum luciferase reporter growth, 96 h. Potency, µM (top dose mostly 28.7 µM), for inactives: at the top dose activity change, negative = inhibition, hits mostly inhibitors. 320,000 compounds, 6.9% hits. AID 504834; further: potency means the concentration at half of the fitted maximal effect; on the % scale 0 is the no-effect control and ±100 the full control effect
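Parasite growth measured via integrated firefly luciferase reporter in P. falciparum. Infected erythrocytes at 2% hematocrit, 0.05% parasitemia final were treated 96 hours at 37 C under 5% CO2, and luminescence was read.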
CHX counter: affects cycloheximide protein synthesis inhibition readout, counter-screen; cell reporter, cycloheximide protein synthesis inhibition counterscreen; max response, %; 300,000 compounds, 12% hits; AID 2314; in the data active means max response mostly above about 13%, no sharp cut-off; inactive means mostly below about 14%; further: read at 38.3 µM for the half of the compounds with a filed dose; 0% is about no effect
SARS PLP yeast: SARS-CoV PLP inhibition in yeast; S. cerevisiae expressing SARS-CoV PLpro, growth rescue; Potency, µM (top dose mostly 32.9 µM), for inactives: top-dose activity, positive = growth rescue, hits mostly activators; 330,000 compounds, 0.19% hits; AID 485353; calls by dose curve; further: potency means the concentration at half of the fitted maximal effect; 0% is about no effect; nearly all actives have a fitted effect of over 55% in size
Pf growth 48h: P. falciparum growth inhibition at 48 hours (one generation); P. falciparum luciferase growth in erythrocytes, 48 h; AID 504832; Potency, µM (titrated, usually from 28.7 µM), for the others: top-dose activity change, negative = inhibition, usual class: inhibitors; 310,000 compounds, 5.9% hits; further: potency means the concentration at half of the fitted maximal effect; on the % scale 0 is the no-effect control and ±100 the full control effect
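Luminescence readout; reporter = integrated firefly luciferase in P. falciparum. RBC culture at 2% hematocrit, 0.1% parasitemia final, 37 C/5% CO2; decreased signal taken as growth inhibition.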
NS1 function inh: inhibitors of influenza NS1 protein function; 270,000 compounds, 0.4% hits; Potency, µM (titrated, usually from 46.1 µM), inactives show at the top dose activity, positive = more growth; calls by dose curve; further: potency means the concentration at half of the fitted maximal effect; actives are rising curves; nearly all actives have a fitted effect of over 50% in size
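Growth recovery, yeast-based: influenza A NS1 expressed in S. cerevisiae causes slow growth, and suppressors are detected by OD600. The parent strain without NS1 is used as positive control.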
Shiga inhibitor: inhibitors of Shiga toxin in Vero cells; Vero cells, Shiga toxin protein synthesis inhibition reporter; 290,000 compounds, 9.2% hits; AID 2315; inhibition, % at 38.7 µM; in the data active means inhibition mostly above about 28%, no sharp cut-off; inactive means mostly below about 43%; further: 0% is about no effect
The depositor's hits bear a star; i = inactive; ? = inconclusive; nt = not tested or not shown; [ ] = another dose, or the depositor's remark. Unless noted, the call rests on the fitted dose curve; in most records, active means well fitted inhibition curve with a large enough effect; inconclusive means small, poorly fitted or top-dose-only effect, or another doubt; inactive means no such curve, though single readings can be large or run the other way.

SMILES	Pf growth 96h	CHX counter	SARS PLP yeast	Pf growth 48h	NS1 function inh	Shiga inhibitor
CCC(C)n1c(SCc2ccc([N+](=O)[O-])cc2)nc2ccsc2c1=O (stereo not drawn)	-11.1%	-2.6	-4.1%	?	4.9%	-9.6
c1cc(-c2nc3cc(Oc4ccc5oc(-c6ccncc6)nc5c4)ccc3o2)ccn1	nt	nt	nt	nt	-1.3%	nt
COc1ccc(Cc2noc(-c3ccc(OC)c(OC)c3)n2)cc1OC	19.0%	1.4	2.6%	-7.5%	-13.8%	-7.9
CC(C)c1onc(C(=O)Nc2ccc3c(c2)OCO3)c1[N+](=O)[O-]	38.6%	33.1*	-8.6%	7.9%	-18.2%	52.1*
O=C(O)c1c(-c2ccccc2)c2oc3ccccc3c2[nH]c1=O	-16.5%	-2.5	1.8%	?	12.2%	-1.8
Cc1cc(S(=O)(=O)NCc2ccco2)c(C)s1	7.38µM*	-1.0	0.5%	5.1%	4.9%	17.8
OC(CNCc1ccco1)Cn1c2ccccc2c2ccccc21 (stereo not drawn)	4.8%	-1.7	0.8%	2.33µM*	-4.8%	-1.9
O=c1[nH]c(-c2ccccn2)cc2ccccc12	13.8%	36.4*	-48.1%	93.4%	-17.0%	52.0*
CC(C)(CNC(=O)c1cccs1)N1CCOCC1	?	nt	-5.6%	-19.8%	nt	nt
CC(=O)Nc1ccc(NC(=O)c2cc([N+](=O)[O-])cc([N+](=O)[O-])c2)cc1	34.0%	2.0	-1.1%	-99.8%	25.3%	-5.9
Cc1ccc(N(CC(=O)N2CCOCC2)S(=O)(=O)c2ccccc2)cc1	nt	-0.7	-4.9%	33.2%	-0.2%	12.9
Cc1ccc(OCc2ccc(C(=O)NCC3CCCO3)cc2)cc1 (stereo not drawn)	?	-3.2	-0.6%	-23.8%[5.75 µM]	nt	35.5
CCN(CC)CCC(C)OC(c1ccccc1)c1ccccc1 (stereo not drawn)	-82.8%	21.8*	-1.9%	-18.3%	nt	53.5*
CCCn1nc(NC(=O)c2cccs2)c2cc3cc(C)ccc3nc21	-6.1%	25.4*	-13.2%	?	-7.8%	36.8*
CCN(CC)CCN1C(=O)C2C(C(=O)Nc3ccc(C(C)C)cc3)C3C=CC2(O3)C1C(=O)NC1CCCCC1 (stereo not drawn)	-11.4%	-1.0	1.0%	?	-17.5%	44.7
Cc1cc(C(=O)Nc2sc3c(c2C#N)CCCC3)no1	-4.1%	37.0*	-45.8%	295.2%	-49.1%	51.6*
COc1ccc(C(=O)/C(=C/c2cccs2)c2nc3ccccc3o2)cc1	?	43.0*	21.0%	nt	-3.2%	92.7*
Cn1cc([N+](=O)[O-])c(C(=O)Nc2ccc3c(C(F)(F)F)cc(=O)oc3c2)n1	0.7%	14.9*	?	89.5%	-27.5%	12.3
Cc1ccc(C(=O)Oc2ccccc2N2C(=O)C3CCCCC3C2=O)cc1 (stereo not drawn)	35.5%	-2.1	6.8%	62.4%	-3.4%	54.0
CCn1cc(C(=O)NCCC(C)C)c(=O)c2cc(S(=O)(=O)N3CCCCC3)ccc21	?	-2.1	5.3%	?	6.4%	-7.9
Cc1c(NC(=O)c2ccc3c(c2)OCO3)c(=O)n(-c2ccccc2)n1C	nt	-0.7	3.1%	11.5%	0.9%	0.6
CC(C)CCn1c(CN2CCN(C(=O)c3ccco3)CC2)nc2c1c(=O)n(C)c(=O)n2C	6.57µM*	-3.3	-1.8%	nt	-14.8%	-7.8
Cc1ccc(-c2nn(-c3ccccc3)cc2CNCc2ccccc2)cc1	-13.4%	-3.6	-1.5%	?	-2.7%	-3.1
Nc1cccc(-n2nnnc2CN2CCOCC2)c1	10.4µM*	-0.4	12.6%	-0.1%	6.9%	12.2
Nc1c(-c2ccccc2)c(CSc2nc3ccccc3[nH]2)nn1-c1ccc(C(=O)O)cc1	9.7%	0.8	1.6%	7.2%	19.3%	-7.9
O=C(COc1ccc(Br)cc1Cl)c1ccc[nH]1	192.8%	38.3*	-5.5%	232.5%	nt	68.6*
O=C(Nc1ccccc1Cl)c1ccc2nccnc2c1	8.2%	24.9*	11.0%	127.5%	-3.1%	66.8*
OC(c1cc(-c2ccc(C(F)(F)F)cc2)nc(C(F)(F)F)c1)C1CCCCN1 (stereo not drawn)	0.0083µM*	-10.3	0.8%	0.104µM*	8.7%	-13.5
Cc1ccsc1C(=O)N1CCC(N2CCC(C(=O)NCC3CCCO3)CC2)CC1 (stereo not drawn)	37.7%	-2.4	-0.4%	4.0%	2.3%	-29.1
CCOC(=O)Cc1ccc(NC(=O)c2cccc([N+](=O)[O-])c2)cc1	8.8%	21.5*	-1.1%	10.3%	-0.5%	61.6*
